Results taken from PubChem BioAssay AID1457 (National Center for Advancing Translational Sciences (NCATS), 2008).
Out of some 210,000 compounds screened, about 730 (0.35%) were called active. Roughly 1% stayed inconclusive and do not appear here. The call rests on the fitted dose curve; in most records, active means well fitted inhibition curve with a large enough effect; inconclusive means small, poorly fitted or top-dose-only effect; inactive means no such curve, though single readings can be large or run the other way. The entries come from a sample that favours actives as a whole.

assay: qHTS Assay for Identifying the Cell-Membrane Permeable IMPase Inhibitors: Potentiation with Lithium; details: CHO-M1 cells, IP1 TR-FRET (IP-One), carbachol + lithium; series mostly up to 59.4 µM; activity, negative = IMPase inhibition: at the top concentration;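 further: IP1 builds up when IMPase is blocked and the TR-FRET signal falls; nearly all actives have a fitted effect of over 50% in size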;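 on activity, negative = IMPase inhibition: plate controls were basal vehicle for no effect and high inhibitor control for full effect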
Outline: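 IP1 accumulation measured by competitive TR-FRET in lysed CHO-M1 cells after 30 min compound exposure at 37C, with a small lithium addition to potentiate weak responses. Hill-equation AC50 from ratio and donor-channel data.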
Potency means the concentration at half of the fitted maximal effect.

Compound	activity, negative = IMPase inhibition	Potency
O=C(NCc1ccco1)O[C@@H]1C(=O)c2cc(Br)ccc2O[C@H]1c1ccc2c(c1)OCO2	7.71% (inactive)	–
COC(=O)c1sc(=S)n(-c2ccccc2)c1N	25.7% [at 38.3 µM] (inactive)	–
COC(=O)C1=C(C(=O)OC)[C@@H]2N(C)c3ccccc3[C@@]23C[C@@H](C(=O)OC)N(C(C)=O)C3=N1	-5.12% (inactive)	–
C[C@H]1Cc2c(-c3ccccc3)nc3c(c2CO1)CN(S(=O)(=O)c1ccc(Cl)c2nonc12)CC3	7.59% (inactive)	–
COc1ccc(-c2c(C)cc3oc(=O)cc(-c4ccccc4)c3c2C)cc1C=O	2.81% (inactive)	–
NC(=O)COc1ccc2c3c(c(=O)oc2c1)CCCCC3	17.5% [at 38.3 µM] (inactive)	–
CCCCC/C=C\C/C=C\C/C=C\CCCCC(=O)NCC(=O)O	4.54% (inactive)	–
COC(C)C(C(=O)OCC1=CCN2CC[C@H](O)[C@@H]12)C(C)C (stereo not given in full)	29.6% (inactive)	–
CCC(C)[C@@H](N)C(=O)O (stereo not given in full)	-2.45% (inactive)	–
NC(=O)c1sc(-c2ccsc2)cc1N	-15.1% (inactive)	–
C=CCN1C=C2C(=O)C(C)(OC(=O)CCc3ccccc3)C(=O)C=C2C=C1c1ccc(C#N)cc1 (stereo not given)	-2.86% (inactive)	–
C=CCN1c2ccccc2[C@]23C[C@@H](C(=O)OC)N(S(=O)(=O)c4ccc([N+](=O)[O-])cc4)C2=NC(C(=O)OC)=C(C(=O)OC)[C@H]13	8.65% (inactive)	–
CC(=O)Oc1ccc(NC(=O)CCC2CCCCC2)c(C(=O)O)c1	–	inactive
CC(=O)OC1C([N+]2(C)CCCCC2)C[C@H]2C3CC[C@H]4C[C@H](OC(C)=O)C([N+]5(C)CCCCC5)CC4(C)C3CCC12C (stereo not given in full)	–	inactive
Cc1ccccc1-c1ccc(C(=O)O)s1	-28.1% (inactive)	–
Cc1ccc(-c2cc(C(=O)NCc3cn(C)nc3C)c3cc(Br)ccc3n2)cc1	-14.7% (inactive)	–
Cc1ccc(C(=O)c2c(NC(=O)c3ccncc3)sc3c2CCCC3)cc1	42.5% [at 38.3 µM] (inactive)	–
CCOC(=O)c1c(C)[nH]c(=S)c(C#N)c1-c1ccccc1	–	12.6 µM (active)
Cc1cc(NC(=O)COc2ccc(Cl)cc2Cl)n(CCC#N)n1	-18.1% [at 38.3 µM] (inactive)	–
O=C(Nc1c(-c2ccccc2)nc2c(Br)cc(Br)cn12)c1ccco1	–	10 µM (active)
CC(=O)c1sc2nc(SCC(=O)N3CCCCC3)[nH]c(=O)c2c1C	–	11.2 µM (active)
COC1(C2=NCCN2)COc2ccccc2O1 (stereo not given)	5.3% (inactive)	–

Compound	activity, negative = IMPase inhibition	Potency
CC/C=C\C/C=C\C/C=C\C/C=C\C/C=C\C/C=C\CCC(=O)NC(C)C(=O)O (stereo not given)	18% (inactive)	–
C=CC(C1=CC(=O)C=CC1=O)c1ccc(O)cc1 (stereo not given)	38.9% (inactive)	–
COc1ccc(/C(O)=C2\C(=O)C(=O)N(Cc3ccco3)C2c2ccc(OC)cc2OC)cc1 (stereo not given)	-20.2% [at 38.3 µM] (inactive)	–
COC(=O)c1sc2[nH]c(=S)n(N)c(=O)c2c1C	–	10 µM (active)
CCOC(=O)C1=C(C(=O)OCC)C(C(=O)OCC)N(S(=O)(=O)C(F)(F)F)c2ccccc21 (stereo not given)	2.92% (inactive)	–
O=C(CSc1nc(C2CC2)nc2ccccc12)Nc1ccc2c(c1)OCCO2	18.1% [at 38.3 µM] (inactive)	–
COC(=O)c1c(-c2cccs2)csc1NC(=O)CSc1ncnc2sc(C)c(C)c12	–	28.2 µM (active)
COC(=O)C1=C(C(=O)OC)[C@@H]2N(C)c3ccccc3[C@@]23C[C@@H](C(=O)OC)N(S(=O)(=O)c2cccs2)C3=N1	8.96% (inactive)	–
C=CCC1CCC(=O)N2CCCC12 (stereo not given)	8.46% (inactive)	–
COc1cccc([C@@H]2Oc3ccc(Br)cc3C(=O)[C@H]2OC(=O)NCc2ccc3c(c2)OCO3)c1	9.58% (inactive)	–
C=CC1=C2C=C(C3CC3)N(C(CO)CO)C=C2C(=O)C(C)(OC(=O)c2ccco2)C1=O (stereo not given)	3.61% (inactive)	–
O=C(Nc1ccncc1)c1cc(-c2ccccn2)nc2ccc(Br)cc12	–	2.82 µM (active)
COC(=O)C1=C(C(=O)OC)[C@@H]2N(C)c3ccccc3[C@@]23C[C@@H](C(=O)OC)N(C(=O)c2ccco2)C3=N1	-2.84% (inactive)	–
CC(=O)Nc1cc2ccc(OC(C)=O)cc2oc1=O	–	8.91 µM (active)
O=C(c1ccco1)N1CCC2(CC1)CCN(c1ncccn1)CC2	2.75% (inactive)	–
COCc1cc(C)nc(Nc2cc(C)ccc2C)c1C#N	2.06% [at 38.3 µM] (inactive)	–
COc1cc(OC)c2c(-c3cccc(-c4cccc(N)c4)c3)cc(=O)oc2c1	16.6% (inactive)	–
Cc1ccc2cc(C#N)c(SCC(=O)NCC3CCCO3)nc2c1C (stereo not given)	-16.1% [at 38.3 µM] (inactive)	–
CC(=O)[C@H](C(c1ccccc1)N1CCOCC1)N1CCOCC1 (stereo not given in full)	-10.4% (inactive)	–
C#CCCOC(=O)N1C2=NC(C(=O)OC)=C(C(=O)OC)[C@@H]3N(C)c4ccc(OC)cc4[C@]23C[C@H]1C(=O)OC	-1.69% (inactive)	–
C[C@H]1Cc2c(-c3ccccc3)nc3c(c2CO1)CN(C(=O)C1CC1)CC3	11.8% (inactive)	–
C=C(C(C)=O)C(O)c1cccs1 (stereo not given)	–	inactive

Compound	activity, negative = IMPase inhibition	Potency
CCCCC/C=C\C/C=C\CCCCCCCCCC(N)=O	4.61% (inactive)	–
C=CCOC(=O)NC(c1ccc(F)c(F)c1)C(C(=O)COC)C(=O)OC (stereo not given)	–	inactive
CCOC(=O)c1c(C)nc(-c2ccccc2)nc1NC(=O)C(C)C	2.09% [at 38.3 µM] (inactive)	–
CC(C)(C)OC(=O)NCCCC1=CC2=CC(=O)C(C)(OC(=O)c3ccco3)C(=O)C2=CO1 (stereo not given)	13.9% (inactive)	–
Cc1ccc2nc(-c3ccccn3)cc(C(=O)Nc3ccc4c(c3)OCO4)c2c1	4.54% (inactive)	–
C=C/C1=C/Cc2ccccc2[C@H](C[N+](=O)[O-])C(C(=O)OC)(C(=O)OC)C1	17.6% (inactive)	–
OC[C@H]1O[C@@H](n2cnc3c(NC4CCCC4)ncnc32)[C@H](O)[C@H]1O	22.1% (inactive)	–
C/C=C(\C)C(=O)OC1C(OC(=O)C2(C)OC2C)c2cc3ccc(=O)oc3cc2OC1(C)C (stereo not given)	4.87% (inactive)	–
O=C(COC(=O)c1ccccc1)Nc1ccccc1Sc1ccccc1	2.86% (inactive)	–
CCN(CC)CCN1C(=O)C(=O)/C(=C(/O)c2ccccc2)C1c1ccccc1F (stereo not given)	5.01% [at 38.3 µM] (inactive)	–
COC(=O)C1=C(C(=O)OC)[C@@H]2N(C)c3ccccc3[C@@]23C[C@@H](C(=O)OC)N(S(=O)(=O)c2ccc(Br)cc2)C3=N1	2.46% (inactive)	–
COc1ccc(-c2nc3cnc(Oc4ccccc4)nc3n(Cc3cccs3)c2=O)cc1	–	8.91 µM (active)
O=C(C1=C(O)C(=O)N(c2ncccn2)C1c1cccs1)c1ccco1 (stereo not given)	–	11.2 µM (active)
CC(C)C[C@H](NC(=O)[C@H](O)[C@H](N)Cc1ccccc1)C(=O)O	–	inactive
COc1ccc(/C=C2\NC(=O)[C@@H]3Cc4ccccc4CN3C2=O)cc1	12.7% (inactive)	–
CO[C@@]12[C@@H](COC(N)=O)C3=C(C(=O)C(C)=C(N)C3=O)N1C[C@@H]1N[C@@H]12	–	inactive
O=C(Oc1ccccc1)Oc1ccc2c(c1)oc(=O)c1ccccc12	–	10 µM (active)
CCOC(=O)c1c(C)[nH]c2c1-c1ccccc1C(=O)C2=O	12.6% (inactive)	–
COc1ccc(/C(O)=C2/C(=O)C(=O)N(c3nc(C)c(C)s3)C2c2ccco2)cc1 (stereo not given)	–	12.6 µM (active)
Cc1ccccc1NC(=O)c1cnn(-c2ccccc2)c1NC(=O)c1ccco1	-10.3% [at 38.3 µM] (inactive)	–
C[C@H]1Cc2c(COc3ccccc3)nc3c(c2CO1)CN(C(=O)Nc1cccc(C#N)c1)CC3	-3.57% (inactive)	–
